The nature of test [1]: BSK_3C_Vis: BioMAP Diversity Plus: 3C Assay for Morphology Visualization (AID 2283025).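 Also: fitted both ways so gain or loss versus DMSO counts.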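 As to AC50: light microscopy image of cell morphology used as background control.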 The settings on record: primary human endothelial cells (HUVEC). In short, it runs like this: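 Chemicals were added to primary human umbilical vein endothelium, cells were incubated 24 h, and morphology was then visualized by light microscopy. Gain or loss of signal was fitted bidirectionally relative to DMSO.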

Read-out in test [2]: Pselectin, SELP (gene 6403)
In words: BSK_4H_Pselectin: BioMAP Diversity Plus: 4H Assay for Pselectin Biomarker Activity (AID 2283026). Conditions: primary human endothelial cells (HUVEC); actives raise or lower the signal. In outline:
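ELISA read-out of P-selectin on human umbilical vein endothelium after 24 h of dosing. Values derive from bidirectional fitting relative to DMSO. Parallel SRB protein staining flagged overt cytotoxicity.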

Test [3] can be described thus: BSK_4H_SRB: Viability Assessment in the BioMAP Diversity Plus: 4H Assay (AID 2283027).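 Also: cells exposed to compound for 24 h before staining.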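 As to AC50: curves fitted both ways versus DMSO so AC50 may be loss or gain.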 Conditions: primary human endothelial cells (HUVEC). In short, it runs like this: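 Human umbilical vein endothelial cells were dosed with chemical and, after 24 h, fixed with 10% TCA, stained with 0.1% sulforhodamine B, and read at 560 nm to give total protein as a cytotoxicity measure. Bidirectional fitting relative to DMSO control.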

A short description of test [4]: BSK_BE3C_SRB: Viability Assessment in the BioMAP Diversity Plus: BE3C Assay (AID 2283028).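 As to AC50: fitted both ways so AC50 may mark signal gain or loss versus DMSO.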 The settings on record: primary human bronchial epithelial cells. In outline: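 Cytotoxicity read-out: SRB (0.1%) staining of TCA-fixed (10%) human lung bronchial epithelial cells, absorbance 560 nm, 24 h post-dosing. Curves fitted both directions relative to DMSO.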
Read-out in test [5]: Thrombomodulin, THBD (gene 7056)
Briefly: BSK_3C_Thrombomodulin: BioMAP Diversity Plus: 3C Assay for Thrombomodulin Biomarker Activity (AID 2283029). Conditions: primary human endothelial cells (HUVEC); actives raise or lower the signal. In outline:
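Read-out is ELISA of thrombomodulin on human umbilical vein endothelium 24 h after chemical dosing. Gain or loss of signal is scored relative to DMSO. Overt cytotoxicity is checked in parallel cultures by sulforhodamine B staining.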

Read-out in test [6]: Urokinase-type plasminogen activator receptor (uPAR), PLAUR (gene 5329)
Briefly: BSK_4H_uPAR: BioMAP Diversity Plus: 4H Assay for Urokinase-type plasminogen activator receptor (uPAR) Biomarker Activity (AID 2283030). The settings on record: primary human endothelial cells (HUVEC); actives raise or lower the signal. In short, it runs like this: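 uPAR level read by ELISA on HUVEC cultures (BioMAP 4H) 24 h post-dosing, analyzed for gain or loss relative to DMSO. Parallel SRB staining assessed overt cytotoxicity.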

Read-out in test [7]: Vascular endothelial growth factor receptor 2 (Homo sapiens) (UniProt P35968)
Briefly: BSK_4H_VEGFRII: BioMAP Diversity Plus: 4H Assay for Vascular endothelial growth factor receptor 2 (VEGFR2) Biomarker Activity (AID 2283031). Conditions: primary human endothelial cells (HUVEC); actives raise or lower the signal. In short, it runs like this:
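Measured by ELISA after 24 h of compound treatment: VEGFR2 on primary human umbilical vein endothelial cells, fitted in both directions relative to DMSO. Parallel cultures received SRB staining (560 nm) for overt cytotoxicity.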

Read-out in test [8]: Human Leukocyte Antigen - DR isotype (HLADR), HLA-DRA (gene 3122)
In words: BSK_BE3C_HLADR: BioMAP Diversity Plus: BE3C Assay for Human Leukocyte Antigen - DR isotype (HLADR) Biomarker Activity (AID 2283032). The settings on record: primary human bronchial epithelial cells; actives raise or lower the signal. In short, it runs like this:
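ELISA read-out of HLA-DR on human lung bronchial epithelial primary cells, measured 24 h post-dosing. Both increases and decreases were scored relative to DMSO vehicle.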

Read-out in test [9]: Vascular cell adhesion molecule 1 (VCAM1), VCAM1 (gene 7412)
In words: BSK_4H_VCAM1: BioMAP Diversity Plus: 4H Assay for Vascular cell adhesion molecule 1 (VCAM1) Biomarker Activity (AID 2283033).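 As to outcome: cell-surface VCAM-1 protein measured by ELISA.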 Conditions: primary human endothelial cells (HUVEC); actives raise or lower the signal. In short, it runs like this:
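ELISA read-out of VCAM-1 on human umbilical vein endothelium 24 hours after chemical dosing; gain or loss of signal was fitted relative to DMSO, with sulforhodamine B staining of parallel cultures flagging overt cytotoxicity.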

Read-out in test [10]: Interferon-gamma inducible Protein 10 (IP10), CXCL10 (gene 3627)
Briefly: BSK_BE3C_IP10: BioMAP Diversity Plus: BE3C Assay for Interferon-gamma inducible Protein 10 (IP10) Biomarker Activity (AID 2283034). The settings on record: primary human bronchial epithelial cells; actives raise or lower the signal. In outline: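 Chemical is dosed onto human lung bronchial epithelial primary cells, cultures are incubated 24 h, and IP-10 is then quantified by ELISA. Gain or loss of signal is fitted in both directions relative to DMSO.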

SMILES strings stand for the structures. Calls of active or inactive are those of the source. The calls were made as follows: active = hit-call score of the fitted dose curve at least 0.9, where 1 is the maximum; inactive = score below 0.9.

For the compound `CCCCOC(=O)CCCCC(=O)OCCCC`, the result in test [1], in test [2], in test [3], in test [4], in [5] and in [6] was inactive. The outcome in test [7], in test [8], in test [9] and in test [10] was inactive.
Regarding `Cc1cc(Cc2ccc(N)c(C)c2)ccc1N`, the outcome in [1], in test [2], in [3], in test [4], in test [5] and in test [6] was inactive. Moreover, the result in test [7], in test [8], in [9] and in [10] was inactive.
Regarding `CC(C)c1cccc(C(C)C)c1`, the outcome in test [1], in test [2], in [3], in test [4], in test [5] and in test [6] was inactive. The outcome in test [7], in test [8], in test [9] and in test [10] was inactive.
As to `O=C(O)c1[nH]n(-c2ccc(S(=O)(=O)O)cc2)c(=O)c1N=Nc1ccc(S(=O)(=O)O)cc1`, the outcome in [1], in [2], in test [3], in test [4], in test [5] and in test [6] was inactive. Also, the result in test [7], in [8], in test [9] and in [10] was inactive.
`CCCCCCC(CCCCCCCCCCC(=O)OCC(COC(C)=O)OC(C)=O)OC(C)=O` (stereo not given): the result in test [1], in test [2], in test [3], in test [4], in test [5] and in test [6] was inactive. In addition, the outcome in test [7] and in test [9] was inactive. Further, the concentration at half-maximal activity (AC50) in test [8] was 10 µM (active); in test [10] it was 11.4 µM (active).
For `O=C1NC(=O)C(c2ccccc2)(c2ccccc2)N1`, the outcome in [1], in [2], in test [3], in test [4], in test [5] and in test [6] was inactive. In addition, the outcome in test [7], in test [8], in test [9] and in [10] was inactive.
In the case of `CO[C@@H]1COCC[C@@H]1N[C@@H]1CC[C@@](C(=O)N2CCc3ncc(C(F)(F)F)cc3C2)(C(C)C)C1`, the outcome in test [1], in test [2], in test [3], in test [4], in [5] and in test [6] was inactive. Further, the result in test [7], in [8], in test [9] and in [10] was inactive.
For the compound `C/C=C/c1ccc(OC)cc1`, the outcome in test [1], in [2], in test [3], in [4], in [5] and in test [6] was inactive. In addition, the result in test [7], in test [8], in [9] and in test [10] was inactive.
In the case of `O=C1CCCCC1`, the result in test [1], in test [2], in [3], in test [4], in test [5] and in [6] was inactive. Besides, the outcome in [7], in test [8], in test [9] and in test [10] was inactive.
Regarding `CC1=C(C)S(=O)(=O)CCS1(=O)=O`, in test [1], the AC50 is 39 µM (active). For the same compound, the result in [2], in test [3], in test [4], in test [5], in test [6] and in test [7] was inactive. The result in test [8], in test [9] and in [10] was inactive.
Regarding `Cc1cc(SC2=C(O)C[C@@](CCc3ccc(N)cc3)(C(C)C)OC2=O)c(C(C)(C)C)cc1CO`, the outcome in [1], in test [2], in test [3], in test [4], in test [5] and in test [6] was inactive. In addition, the result in test [7], in test [8], in test [9] and in test [10] was inactive.
On to `Cn1cnc2c1c(=O)[nH]c(=O)n2C`, for which the outcome in [1], in test [2], in test [3], in test [4], in test [5] and in [6] was inactive. In addition, the result in [7], in test [8], in test [9] and in [10] was inactive.
In the case of `O=C(O)c1cccnc1`, the outcome in [1], in test [2], in [3], in [4], in test [5] and in test [6] was inactive. For the same compound, the result in test [7], in test [8], in test [9] and in test [10] was inactive.
With `CCCCC(CC)COC(=O)CCCCCCCC(=O)OCC(CC)CCCC` (stereo not given), the outcome in test [1], in test [2], in test [3], in test [4], in test [5] and in [6] was inactive. In addition, the result in test [7], in test [8], in [9] and in test [10] was inactive.
Regarding `Cc1c(C)c2c(c(C)c1O)CCC(C)(COc1ccc(CC3SC(=O)NC3=O)cc1)O2` (stereo not given), the AC50 in test [1] is 20 µM (active); in test [2], 14 µM (active); in test [3] it was 23 µM (active); in test [4], 28.4 µM (active); in [6] it was 28.6 µM (active); in [8], 15.2 µM (active). For the same compound, the half-maximal activity concentration (AC50) in test [9] was 31.8 µM (active); in test [10] it was 14.2 µM (active). Further, the outcome in test [5] and in test [7] was inactive.
`O=C(O)CN(CC(=O)O)CC(=O)O`: the result in [1], in test [2], in test [3], in test [4], in [5] and in test [6] was inactive. Besides, the outcome in test [7], in [8], in test [9] and in [10] was inactive.
Turning to `C#CC(O)C(CC)CCCC` (stereo not given), the result in test [1], in [2], in [3], in [4], in [5] and in test [6] was inactive. Besides, the result in test [7], in test [8], in test [9] and in test [10] was inactive.
With `COC(=O)CCC(=O)OC`, the outcome in [1], in [2], in test [3], in test [4], in test [5] and in test [6] was inactive. Moreover, the outcome in test [7], in test [8], in test [9] and in test [10] was inactive.
For the compound `CCOCCOCCO`, the outcome in test [1], in [2], in test [3], in test [4], in [5] and in test [6] was inactive. The outcome in test [7], in [8], in test [9] and in test [10] was inactive.
Take `O=C(N[C@@H](c1ccccc1)[C@@H]1CCCCN1)c1cccc(C(F)(F)F)c1Cl`: the AC50 in test [1] was 13.7 µM (active); in [2], 20 µM (active); in [4] it was 34.3 µM (active); in test [8], 33.2 µM (active); in test [10] it was 33.5 µM (active). Also, the result in test [3], in test [5], in [6], in test [7] and in test [9] was inactive.
As to `CCN(CC)CCOc1ccc(C(=C(Cl)c2ccccc2)c2ccccc2)cc1`, the AC50 was 6.1 µM (active) in test [1]; 8.24 µM (active) in [2]; 13.1 µM (active) in test [3]; 27.8 µM (active) in [4]; 5.39 µM (active) in [5]; 13 µM (active) in test [6]. Further, the values for the half-maximal activity concentration (AC50) in test [8], in [9] and in test [10] were 15.2 µM (active), 11.6 µM (active) and 15.3 µM (active), respectively. In addition, in test [7], the outcome was inactive.
For the compound `CC(=O)O[C@]1(C(C)=O)CC[C@H]2[C@@H]3C=C(Cl)C4=CC(=O)[C@@H]5C[C@@H]5[C@]4(C)[C@H]3CC[C@@]21C`, the outcome in test [1], in test [2], in [3], in test [4], in test [5] and in test [7] was inactive. The outcome in [9] was inactive. Moreover, the AC50 is 14.7 µM (active) in [6], 19.3 µM (active) in test [8] and 33.4 µM (active) in test [10].

The values above are taken from PubChem BioAssay (EPA / NIEHS).
